Inconclusive results are not listed. Unmarked numbers belong to inactive results. Active and inactive are the calls of the source. Calls come from the whole dose curve; as a rule, active = well fitted cell-killing curve with a large enough effect; inconclusive = small, poorly fitted or top-dose-only effect, or effect the other way; inactive = no such curve, though single readings can be large or run the other way.
assay: Quantitative High-Throughput drug screen in 47 multiple myeloma cell lines against the NCATS MIPE library collection: OPM1_PLB cell viability assay (AID 1918989); settings: CellTiter-Glo, 48 h; series mostly up to 45.8 µM; viability (% of control): at the top concentration; note: nearly all actives have a fitted effect of over 40% in size
Text: PI: Beverly A. Mock Ph.D.
Laboratory of Cancer Biology and Genetics,
Center for Cancer Research, National Cancer Institute,
National Institute of Health, Bethesda, Maryland
Drug resistance and disease progression are common in multiple myeloma (MM) patients, underscoring the need for new therapeutic combinations. […] We hypothesized that effective combinations would reduce MYC expression and enhance p16 activity. […] These preclinical data identify potentially useful drug combinations for evaluation in drug-resistant MM and reveal potential mechanisms of combined drug sensitivity.
Described herein is the primary MIPE qHTS used to cherrypick compounds. Validated compounds were then further tested for potential synergistic activiy.
[1] Peat TJ, Gaikwad SM, Dubois W, Gyabaah-Kessie N, Zhang S, Gorjifard S, Phyo Z, Andres M, Hughitt VK, Simpson RM, Miller MA, Girvin AT, Taylor A, Williams D, D'Antonio N, Zhang Y, Rajagopalan A, Flietner E, Wilson K, Zhang X, Shinn P, Klumpp-Thomas C, McKnight C, Itkin Z, Chen L, Kazandijian D, Zhang J, Michalowski AM, Simmons JK, Keats J, Thomas CJ, Mock BA. Drug combinations identified by high-throughput screening promote cell cycle transition and upregulate Smad pathways in myeloma. Cancer Lett. 2023 Aug 1;568:216284. doi: 10.1016/j.canlet.2023.216284. Epub 2023 Jun 24. PMID: 37356470; PMCID: PMC10408729.
SEQUENCE No. (e.g., 1, 2, 3, etc.); […] (e.g., Cells, Incubation, Reagent, etc.); VALUE and DESCRIPTION.
1; Cells; 5 uL; white, solid bottom 1536-well Greiner assay plate.
2; Compounds; 23 nL; Kalypsis pin tool (Wako USA) equipped with a 1536-well pin head to transfer to the assay plates.
3; Incubation; 48 hours; 37C incubation.
4; Reagent;5uL; CellTiter Glo (Promega).
5; Detector; 425V; Luminescence; Viewlux PerkinElmer.
NOTES (numbers refer to Sequence numbers above)
1. The cell-based screening methods employed in this study were like those previously published. Briefly, the corresponding myeloma cell lines were screened in 1,536-well plates with 500 cells, 5-uL per well for inhibition of cell viability (assessed by measuring ATP levels with CellTiterGlo).
2. NCATS MIPE 4.0 library of approved and investigational drugs were added using the Kalypsis pin tool. Wells treated with DMSO only for 100% viability and media only for 0% viability were used as controls.
3. The assay plates were covered and incubated for 48 hours in a 37C, 5% CO2 incubator with controlled humidity.
4. After 48 hours, CellTilter-GloTM luminescent substrate mix (Promega) reagent was added to the assay plate and plates we incubated for 5 min at room temperature.
5. Signal was measured as median relative luminescence units on a ViewLux (PerkinElmer) multiplate reader.
[1] Heske CM, Davis MI, Baumgart JT, Wilson K, Gormally MV, Chen L, Zhang X, Ceribelli M, Duveau DY, Guha R, Ferrer M, Arnaldez FI, Ji J, Tran HL, Zhang Y, Mendoza A, Helman LJ, Thomas CJ. Matrix Screen Identifies Synergistic Combination of PARP Inhibitors and Nicotinamide Phosphoribosyltransferase (NAMPT) Inhibitors in Ewing Sarcoma. Clin Cancer Res. 2017 Dec 1;23(23):7301-7311. doi: 10.1158/1078-0432.CCR-17-1121. Epub 2017 Sep 12. PMID: 28899971; PMCID: PMC6636827.
Potency is the fitted concentration of half-maximal effect.

Question: With `COc1cc2nc(N3CCN(C(=O)c4ccco4)CC3)nc(N)c2cc1OC` as the compound, how does the Potency read?
Answer: 8.33 µM (active)

Question: For `O=C(Nc1ccc([N+](=O)[O-])cc1Cl)c1cc(Cl)ccc1O`, which Potency is on record?
Answer: 0.833 µM (active)

Question: Which “viability (% of control)” value does the source give for `O=C(C1CCCCC1)N1CC(=O)N2CCc3ccccc3C2C1` (stereo not given) here?
Answer: 171%

Question: For `CN1CCN2c3ccccc3Cc3ccccc3C2C1` (stereo not given), which Potency is on record?
Answer: 16.6 µM (active)

Question: For `CN1CCN(C2=Nc3cc(Cl)ccc3Nc3ccccc32)CC1`, which Potency is on record?
Answer: 23.5 µM (active)

Question: For `Cc1cn([C@H]2C[C@H](N=[N+]=[N-])[C@@H](CO)O2)c(=O)[nH]c1=O`, which Potency is on record?
Answer: 29.6 µM (active)

Question: Which “viability (% of control)” value does the source give for `CCOC(=O)C(C)(C)Oc1ccc(Cl)cc1` here?
Answer: 167%

Question: For `NC(CO)C(=O)NNCc1ccc(O)c(O)c1O` (stereo not given), which “viability (% of control)” value is on record?
Answer: 89.4%

Question: Which “viability (% of control)” value does the source give for `CN(CCOc1ccc(NS(C)(=O)=O)cc1)CCc1ccc(NS(C)(=O)=O)cc1` here?
Answer: 123%

Question: Which Potency does the source give for `CNCCCC12CCC(c3ccccc31)c1ccccc12` here?
Answer: 23.5 µM (active)

Question: With `CCc1cccc2c3c([nH]c12)C(CC)(CC(=O)O)OCC3` (stereo not given) as the compound, how does the “viability (% of control)” value read?
Answer: 136%

Question: Which “viability (% of control)” value does the source give for `CCOC(=O)Nc1ccc(NCc2ccc(F)cc2)nc1N` here?
Answer: 123%

Question: With `CC(C)NCC(O)COc1ccc(CCOCC2CC2)cc1` (stereo not given) as the compound, how does the “viability (% of control)” value read?
Answer: 99.9%

Question: Which Potency does the source give for `CC(=O)OCC(CCn1cnc2cnc(N)nc21)COC(C)=O` here?
Answer: 0.0012 µM (active)

Question: With `NCCc1cnc[nH]1` as the compound, how does the “viability (% of control)” value read?
Answer: 165%

Question: With `NCCS(=O)(=O)O` as the compound, how does the “viability (% of control)” value read?
Answer: 174%

Question: Which Potency does the source give for `CCCCc1oc2ccccc2c1C(=O)c1cc(I)c(OCCN(CC)CC)c(I)c1` here?
Answer: 18.7 µM (active)

Question: Which Potency does the source give for `CC1(CN2CCC(n3c(=O)[nH]c4ccccc43)CC2)OCc2ccccc2-n2cccc21` (stereo not given) here?
Answer: 8.33 µM (active)

Question: Which Potency does the source give for `OCCN1CCN(CCCN2c3ccccc3Sc3ccc(C(F)(F)F)cc32)CC1` here?
Answer: 20.9 µM (active)

Question: For `CN(C)CCCN1c2ccccc2CCc2ccc(Cl)cc21`, which Potency is on record?
Answer: 14.8 µM (active)

Question: With `O=c1c(-c2ccc(O)cc2)coc2cc(O)cc(O)c12` as the compound, how does the “viability (% of control)” value read?
Answer: 99.3%

Question: Which Potency does the source give for `CN1CCC(=C2c3ccccc3C=Cc3ccccc32)CC1` here?
Answer: 18.7 µM (active)

Question: For `Cc1cc(C(C)(C)C)c(O)c(C)c1CC1=NCCN1`, which “viability (% of control)” value is on record?
Answer: 130%

Question: With `CC(C)Cc1ccc(C(C)C(=O)O)cc1` (stereo not given) as the compound, how does the “viability (% of control)” value read?
Answer: 110% [at 23.2 µM]

Question: Which “viability (% of control)” value does the source give for `O=C(c1ccc(F)cc1)C1CCN(CCn2c(=O)[nH]c3ccccc3c2=O)CC1` here?
Answer: 131%

Question: For `Clc1ccc(C(c2ccccc2Cl)C(Cl)Cl)cc1` (stereo not given), which Potency is on record?
Answer: 20.9 µM (active)

Question: Which Potency does the source give for `O=C1c2c(O)ccc(O)c2C(=O)c2c(NCCNCCO)ccc(NCCNCCO)c21` here?
Answer: 0.935 µM (active)

Question: With `Nc1nc2c(ncn2COC(CO)CO)c(=O)[nH]1` as the compound, how does the Potency read?
Answer: 16.6 µM (active)

Question: Which “viability (% of control)” value does the source give for `N[C@@H](Cc1c[nH]c2ccc(O)cc12)C(=O)O` here?
Answer: 136%

Question: For `COc1cc2c(c(OC)c1OC)-c1ccc(OC)c(=O)cc1[C@@H](NC(C)=O)CC2`, which “viability (% of control)” value is on record?
Answer: 5.22%

Question: For `NC(=O)NO`, which Potency is on record?
Answer: 0.833 µM (active)

Question: With `CN(C)C(=O)C(CCN1CCC(O)(c2ccc(Cl)cc2)CC1)(c1ccccc1)c1ccccc1` as the compound, how does the Potency read?
Answer: 23.5 µM (active)

Question: For `Clc1ccc2nsnc2c1NC1=NCCN1`, which “viability (% of control)” value is on record?
Answer: 141%

Question: For `CC(C)NCC(O)c1ccc(O)c(O)c1` (stereo not given), which Potency is on record?
Answer: 4.18 µM (active)

Question: For `CN(C)C(=N)N=C(N)N`, which “viability (% of control)” value is on record?
Answer: 150%

Question: With `CC(C)(Oc1ccc(C2CC2(Cl)Cl)cc1)C(=O)O` (stereo not given) as the compound, how does the “viability (% of control)” value read?
Answer: 152% [at 92.2 µM]

Question: Which Potency does the source give for `Nc1nnc(-c2cccc(Cl)c2Cl)c(N)n1` here?
Answer: 23.5 µM (active)

Question: For `CC(CCc1ccc(O)cc1)NCCc1ccc(O)c(O)c1` (stereo not given), which Potency is on record?
Answer: 26.4 µM (active)

Question: With `COc1cc2nc(N3CCN(C(=O)C4COc5ccccc5O4)CC3)nc(N)c2cc1OC` (stereo not given) as the compound, how does the Potency read?
Answer: 18.7 µM (active)

Question: Which “viability (% of control)” value does the source give for `Cc1cc(C(C)(C)C)cc(C)c1CC1=NCCN1` here?
Answer: 139%

Source: PubChem BioAssay (NCATS)
